# Bioassay records as filed in PubChem BioAssay.
# TRHR ag – qHTS for Small Molecule Agonists and Allosteric Enhancers of Human TRH Receptor: Primary Screen for Agonists; TRHR cells, calcium flux fluo-8, FDSS agonist mode; Thyrotropin-releasing hormone receptor (Homo sapiens), P34981; 0.18% of 360,000 active; activation, % at 2 µM
#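 Steps: seed TRHR cells overnight; add fluo-8 no-wash Ca dye, RT 30 min–1.5 h; record 10 s baseline; pin-transfer compounds; monitor fluorescence 1 cycle/s for the agonist window. Calcium increases flag candidate agonists.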
# TRHR enhancer – qHTS for Small Molecule Agonists and Allosteric Enhancers of Human TRH Receptor: Primary Screen for Enhancers; enhancement, % at 2 µM; 0.66% of 360,000 active; Thyrotropin-releasing hormone receptor (Homo sapiens), P34981; AID 493056, 2011; TRHR cells, fluo-8 calcium fluorescence, EC20 TRH enhancement; in the data active means enhancement above about 30%
#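 TRHR-expressing cells loaded with fluo-8 calcium dye were read kinetically (ex 480/em 530) during compound addition, then stimulated with an EC20 of TRH (10 nM final). Enhancement of the Gq-mediated intracellular calcium response was scored.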
# D1 potentiator – Potentiators of Human D1 Dopamine Receptor: qHTS | D(1A) dopamine receptor (Homo sapiens), P21728 | HEK293 TREx D1 cells, calcium flux, dopamine EC20 potentiation | potentiation, % at 10 µM | 0.036% of 360,000 active | AID 504651, 2011; in the data active means potentiation above about 30%
# Target sequence (P21728 whole entry, looked up): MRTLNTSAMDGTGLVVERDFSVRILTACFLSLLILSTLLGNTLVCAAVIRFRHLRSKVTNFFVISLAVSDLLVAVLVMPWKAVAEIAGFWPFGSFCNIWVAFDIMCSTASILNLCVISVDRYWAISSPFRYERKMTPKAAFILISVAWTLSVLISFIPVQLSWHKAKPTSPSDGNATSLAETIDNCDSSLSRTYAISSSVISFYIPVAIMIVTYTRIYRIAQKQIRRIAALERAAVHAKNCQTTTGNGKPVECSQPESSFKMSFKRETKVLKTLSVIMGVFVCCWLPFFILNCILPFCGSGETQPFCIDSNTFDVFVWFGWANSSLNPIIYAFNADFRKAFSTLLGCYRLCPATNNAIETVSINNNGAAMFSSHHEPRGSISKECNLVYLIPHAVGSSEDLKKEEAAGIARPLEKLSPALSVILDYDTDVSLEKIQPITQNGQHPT
# D1 antagonist – Antagonist of Human D 1 Dopamine Receptor: qHTS | D(1A) dopamine receptor (Homo sapiens), P21728 | HEK293 TREx D1 cells, calcium flux, dopamine EC80; hits give low values | activity change, negative = inhibition, % at 10 µM | 3.2% of 360,000 active | AID 504652, 2011; in the data active means activity change below about -30%
#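 Compound effects on dopamine-evoked calcium signalling were measured in tetracycline-induced HEK293 Trex D1 cells. Dopamine at EC80 followed a 180 s compound pre-read, and fluorescence was tracked kinetically for 180 s more.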
# D1 agonist – Allosteric Agonists of the Human D1 Dopamine Receptor: qHTS; AID 504660, 2011; activation, % at 2 µM; HEK293 T-REx D1 cells, calcium flux, agonist mode; 1% of 360,000 active; D(1A) dopamine receptor (Homo sapiens), P21728
#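 Inducible HEK293 T-REx D1 cells, force-coupled to calcium signalling, were plated at 4000 cells/well with tetracycline and held overnight at 30 C. After no-wash calcium dye loading, compound-evoked calcium rise over 180 s flagged agonists.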
# Numbers stand for hits; i = inactive; nt = not tested or not shown. In the library only some 4.6% were active in any assay of this set; here they are far more common. Unless noted, no stated cut-off is given here; in the data, active means activation above about 30%; inactive means the rest.
SMILES,TRHR ag,TRHR enhancer,D1 potentiator,D1 antagonist,D1 agonist
CCOc1ccc(CC(=O)N/N=C(\C)c2cccnc2)cc1,i,i,i,-36,i
CCOC(=O)c1c(C)oc2c(Cl)cc(NS(=O)(=O)c3ccc(Cl)c(C)c3)cc12,i,i,i,-30.6,i
O=C(Cn1c(=O)n(Cc2ccc3c(c2)OCO3)c(=O)c2ccc(C(=O)NC3CCCCC3)cc21)Nc1ccccc1F,i,i,i,i,i
Cc1ccccc1-c1nc2c3c(-c4ccccc4)c(-c4ccccc4)oc3ncn2n1,i,i,i,i,i
C=CCOc1ccc(CN(C)C(=O)CNC(=O)c2ccc(-c3ccccc3)cc2)cc1,i,i,i,i,34.5
CCOc1ccc(NS(=O)(=O)c2ccc(C(=O)N3CCCC(C)C3)cc2)cc1 (stereo not drawn),i,i,i,-52,59
CCN(CC)c1ccc2cc(-c3nnc(-c4ccncc4)o3)c(=O)oc2c1,284.7,i,i,i,199.3
COc1ccc(CCNc2nc(-c3ccc(OC)c(OC)c3)cc(C(F)(F)F)n2)cc1OC,i,i,i,i,i
O=C(c1ccccc1)N1N=C(c2ccccc2)CC1c1cccs1 (stereo not drawn),i,i,i,-66.7,i
O=S(=O)(NCc1ccc(Cl)cc1)c1ccc(N2CCCCS2(=O)=O)cc1,i,i,i,-35,i
COc1cccc(-c2ccc(NC(=O)C3CCCN(CCCn4cccn4)C3)cc2)c1 (stereo not drawn),i,i,i,i,38
COc1ccc(CNC(=O)C2CCN(S(=O)(=O)c3ccc(C)cc3)CC2)cc1,i,i,i,i,i
COc1ccc2c(c1)C1(C)CC(C)(C)N2C(=O)N1c1ccccc1 (stereo not drawn),i,i,i,i,56
CC(C)CNC(=S)N1CCN(c2nc(-c3ccc(Cl)cc3)cs2)CC1,i,i,i,-30.3,i
COc1cccc(N2C(=O)CSC23C(=O)N(CC(=O)Nc2cc(C)ccc2C)c2ccccc23)c1 (stereo not drawn),i,i,i,i,i
COc1ccc(NC(=O)C2CCN(S(=O)(=O)c3cccc(-c4noc(C)n4)c3)CC2)cc1OC,i,i,i,i,i
CCCN1CCN(CCNC(=O)Nc2cc(OC)cc(OC)c2)CC1,i,i,i,i,i
O=C1CN(C(=O)c2cccc(S(=O)(=O)N3CCCC3)c2)c2ccccc2N1,i,40.7,i,i,i
CCCCn1c(N)c(N(CCOC)C(=O)c2ccc(C)c(S(=O)(=O)N3CCCCC3)c2)c(=O)[nH]c1=O,i,i,i,-38.0,i
Cc1ccc(-n2c(C)n[nH]c2=S)cc1,i,i,i,i,i
O=C(Nc1ccc2c(c1)C(=O)NC2=O)c1cccc(Cl)c1,i,i,i,-33,i
Cc1ccc(NC(=S)NCc2ccccc2)cc1[N+](=O)[O-],i,i,i,i,i
CC1CCc2c(sc3nnn(CC(=O)Nc4ccccc4Cl)c(=O)c23)C1 (stereo not drawn),i,i,i,i,i
Cc1oc(-c2cccc(Cl)c2)nc1CN1CCC(C(=O)NCc2ccco2)CC1,i,i,i,i,i
O=C(Cc1ccc(S(=O)(=O)N2CCOCC2)s1)Nc1cc(C(F)(F)F)ccc1N1CCCC1,i,i,i,i,i
SMILES,TRHR ag,TRHR enhancer,D1 potentiator,D1 antagonist,D1 agonist
CC1CCc2cc(F)cc3c(O)c(C(=O)NCC4CCCO4)c(=O)n1c23 (stereo not drawn),i,i,i,-77,i
FC(F)(F)c1cccc(N2CCN(C(=S)NC3CCCC3)CC2)c1,i,i,i,i,i
O=C(N1CCOCC1)C12CC3CC(C1)CC(C(=O)N1CCOCC1)(C3)C2,i,i,i,i,i
O=S(=O)(N/N=C/c1ccc(OC2CSC2)cc1)c1ccccc1,i,i,i,i,47
Cc1ccc(C(=O)OCn2ncc(Cl)c(Cl)c2=O)cc1,i,i,i,-48,i
CN(C)CCCN1c2ccccc2CCc2ccccc21,i,i,i,-41,i
COc1ccccc1CNC(=O)Cn1cc2c(n1)-c1c(oc(C(=O)N3CCOCC3)c1C)CC2,i,i,i,i,i
COc1ccc(NC(=O)COC(=O)CNC(=O)c2cccs2)cc1Cl,i,i,nt,-34,i
Cc1cc(=O)oc2cc(OC(=O)c3cncc(Br)c3)ccc12,i,i,i,-45,i
CCc1nnc(NC(=O)CSc2ncnc3c2oc2ccccc23)s1,i,i,i,i,i
CCc1ccc(NC(=O)C2CCN(S(=O)(=O)c3c(C)noc3C)CC2)cc1,i,i,i,i,i
CCOC(=O)c1c(CSCc2ccccc2)oc2ccc(O)c(CN(C)C)c12,i,i,i,i,36.3
Cc1ccccc1NC(=O)Cn1c([N+](=O)[O-])cnc1C,i,i,i,-47.0,i
O=C(CSc1nnc(NC(=O)C2CCC2)s1)Nc1ccccc1Br,i,i,i,i,i
O=C(CCNS(=O)(=O)c1cccs1)Nc1ccccc1F,i,i,i,i,i
CCCNC(=O)Cn1nc(C)c2c(C)n(-c3ccccc3)nc2c1=O,i,i,i,i,i
CCOc1ccc(-n2nc(CO)c(C(=O)NCc3cccc(OC)c3)n2)cc1,i,i,i,i,i
NC(=O)c1cc2cc(Cl)ccc2oc1=Nc1cccc(C(F)(F)F)c1,i,i,i,-33,i
CCN1CCN(C(=O)CN2C(=O)c3ccccc3S2(=O)=O)CC1,i,i,i,i,i
O=C(COc1cccc2ccccc12)N/N=C/c1ccccc1OCc1ccc(C(=O)O)cc1,i,i,i,i,36.2
COc1ccc2oc(C(=O)NCc3ccccc3CN3CCCC3)c(C)c2c1,i,i,nt,-57,i
Nc1c(Br)cc(Br)c2cccnc12,i,i,i,i,i
Cc1c2cnn(CC(=O)NCc3ccc(F)cc3)c(=O)c2c(C)n1Cc1cccc(Cl)c1,i,i,i,i,i
CCC(C(=O)Nc1ccc(C)c(C)c1)n1c(=O)c(C(F)(F)F)nc2ccccc21 (stereo not drawn),i,i,i,i,i
O/C=c1\ccc2cccc3nc(C(F)(F)F)nc1c23,i,i,i,i,i
COc1ccc2cc(CNc3ccc(OC)c(OC)c3)c(=O)n(CC(=O)Nc3ccc(C)cc3)c2c1,i,i,i,i,i
